Assay outcomes as filed in PubChem BioAssay.
EPAC1 agonist: EPAC1 (human) agonism. O95398. EPAC1 agonist qHTS, biochemical assay; response scale: 100% = response to 6.5 mM cAMP. Potency, µM (doses to about 154 µM), for inactives: at the highest dose activation, hits mostly activators. actives 0.073% (n = 360,000). AID 720707; further: nearly all actives have a fitted effect of over 60% in size
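Read-out is the fluorescence drop as BODIPY-GDP leaves Rap1B (480 nm excitation, 540 nm emission), recorded every 5 minutes over 30 minutes. Reactions held 100 nM EPAC1, 250 nM Rap1B–BODIPY-GDP and 50 uM GDP, with 6.5 mM cAMP setting full activation.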
EPAC1 antagonist: EPAC1 (human) antagonism | actives 0.14% (n = 360,000) | EPAC1 GEF assay, Rap1b-BODIPY-GDP exchange fluorescence | Potency, µM (top dose mostly 115 µM), inactives show at the highest dose activity change, negative = inhibition, hits mostly inhibitors;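 further: plate controls were vehicle for no effect and positive control for full effect; nearly all actives have a fitted effect of over 50% in size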
USP1 inh: USP1/UAF1 (human) deubiquitinase inhibition | O94782 | recombinant USP1/UAF1, Ub-Rhodamine cleavage fluorescence | Potency, µM (titrated, usually from 57.1 µM), inactives show top-dose activity change, negative = inhibition, hits mostly inhibitors | actives 0.23% (n = 390,000) | AID 743255; further: on the % scale 0 is the no-effect control and ±100 the full control effect; nearly all actives have a fitted effect of over 60% in size
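USP1/UAF1 complex (1 nM) preincubated 15 min at room temperature with compound, then Ub-Rho substrate (150 nM final) added. Kinetic fluorescence at 480/540 nm over 6 reads at 60 s intervals; 50 mM HEPES pH 7.8, 0.5 mM EDTA, 0.1 mg/ml BSA, 1 mM TCEP, 0.01% Tween-20.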
EPAC2 antagonist: blocks human EPAC2 exchange factor. Potency, µM (series often up to 114 µM), for the others: top-dose activity, negative = inhibition, usual class: inhibitors. actives 0.18% (n = 360,000). EPAC2 GEF exchange of Rap1B-BODIPY-GDP, fluorescence. AID 720708. Q8WZA2; further: on the % scale 0 is the no-effect control and ±100 the full control effect; nearly all actives have a fitted effect of over 45% in size
EPAC2 agonist: EPAC2 (human) agonism. EPAC2 activation, biochemical qHTS; response scale: 100% = 6.5 mM cAMP response. Potency, µM (titrated, usually from 154 µM), without a hit: at the highest dose activation, usual class: activators. actives 0.079% (n = 360,000). AID 720711; further: nearly all actives have a fitted effect of over 50% in size
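Compounds were added across a concentration range to EPAC2 (100 nM), RAP1B-BODIPY-GDP (250 nM) and GDP (50 uM). After 5 min at room temperature, fluorescence was recorded at 5-min intervals for 30 min.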
An asterisk follows results filed as active; i = inactive; ? = inconclusive; · = no result given; [ ] = dose if it differs, or a comment. Compounds with a hit are over-represented: about 0.49% of the library has one in this group of screens. The call rests on the fitted dose curve; in most records, active means well fitted curve in the direction sought with a large enough effect; inconclusive means small, poorly fitted or top-dose-only effect, or another doubt; inactive means no such curve, though single readings can be large; an effect the other way counts as inactive or inconclusive. Potency means the concentration at half of the fitted maximal effect.

SMILES	EPAC1 agonist	EPAC1 antagonist	USP1 inh	EPAC2 antagonist	EPAC2 agonist
O=C(N/N=C/c1cc(Br)c(O)c(Br)c1O)c1ccc2c(c1)OCCO2	-7%	?	-21%	0%	1%
CCSC(=O)N=Nc1ccc(O)cc1	-33%	-17%	32µM*	-19%	-18%
Cc1ccc(C2=NC(=O)/C(=C/c3cc(O)c(O)c(Br)c3)S2)cc1	2%	10µM*	-16%	-22%	-1%
COc1ccccc1/C=C(/C(=O)OCC(=O)Nc1ccc(N(C)C)cc1)c1ccccc1	3%	-25%	-1%	50µM*	16%
Cn1c(=O)cc(Nc2ccccc2)[nH]c1=O	10%	-4%	-16%	1%	0%
O=C(NCCS(=O)(=O)N1CCN(c2cccc(Cl)c2)CC1)c1ccc2c(c1)OCO2	35µM*	-4%	-12%	-9%	-4%
CC(C)CCn1c(=O)c2cccnc2n(CC(=O)Nc2ccccc2F)c1=O	·	·	-11%	·	·
Cn1c(=O)oc2cc(S(=O)(=O)N3CCC(C(=O)N4CCN(c5ccccc5F)CC4)CC3)ccc21	·	·	-25%	·	·
O=C1Nc2c(Cl)cc(Cl)cc2C1=O	7%	?	28µM*	?	1%
C1CCc2nc3c(nc2C1)CCCC3	1%	-29%	-8%	1%	7%
CCNc1ccc2noc3c2c1C(=O)c1ccccc1-3	112µM*	415%	?	152%	89µM*
Cc1cccc(S(=O)(=O)NC(=O)C2(C)CCN2C(=O)Cc2cc(F)ccc2F)c1 (stereo not drawn)	-11%	100µM*	·	-11%	8%
Cc1ccccc1NC(=O)CSc1nc(-c2cccs2)nc2cc(=O)[nH]n12	·	·	-12%	·	·
N#Cc1c(SCC(=O)Nc2ccc(C(F)(F)F)cc2)sc2c(O)cc(=O)[nH]c12	0%	1%	-12%	1%	13%
Cc1ccc(N2C(=O)[C@@H]3[C@H](C2=O)C2c4ccccc4C=CN2[C@@H]3C(=O)c2ccco2)cc1 (stereo partly drawn)	5%	-9%	16µM*	-8%	-7%
CCOc1ccc(/C=C2\SC(=S)NC2=O)cc1OC	5%	?	-24%	13µM*	3%
CCCCNc1c2c3c(cccc3n(C)c1=O)C(=O)c1ccccc1-2	60%	206%	i	201%	62%
COc1cccc(N2C(=O)C(CC(=O)Nc3ccc(F)cc3)N(CCC3=CCCCC3)C2=O)c1 (stereo not drawn)	·	·	-5%	·	·
